Bioassay records as filed in PubChem BioAssay.
ROC1-CUL1 inh – inhibitors of human ROC1-CUL1 ubiquitin ligase activity | in vitro K48 di-Ub FRET, acceptor:donor ratio, 45 min | inhibition, % at 10 µM | actives 0.6% (n = 140,000) | AID 1347404, 2020; in the data active = inhibition above about 25%
An asterisk follows results filed as active. This is one part of a sample in which hits are shown more often than they occur.

SMILES | ROC1-CUL1 inh
COC(=O)CCC(=O)N1CCCC(C(=O)c2ccc3ccccc3c2)C1 (configuration not stated) | 0
O=C1NC(=O)N(c2cccc(Cl)c2)C(=O)C1C=NN1C(=O)c2cccc3c(Br)ccc(c23)C1=O (configuration not stated) | 8
CCOC(=O)c1cnc(N2CCN(c3ccccc3F)CC2)[nH]c1=O | -8
O=C1C(=O)N(c2nnc(SCc3ccc(Cl)cc3)s2)C(c2cccs2)C1C(=O)c1cc2ccccc2o1 (configuration not stated) | 45*
COc1cccc2c1NC(=O)C(c1ccccc1)C2=O (configuration not stated) | -3
O=C(CCc1ccccc1)C1C(=O)C(=O)N(Cc2ccccc2)C1c1cccc(F)c1 (configuration not stated) | 2
O=C1N=c2ccccc2=C1N=Nc1nc(Nc2ccccc2)c(Nc2ccccc2)s1 | -2
Fc1cccc(C2Nc3cccc4cccc(c34)N2)c1 | -5
Cc1[nH]cnc1CN1CCCC1C(=O)Nc1ccccc1Oc1cccnc1 (configuration not stated) | -5
O=C(C[n+]1ccc(-c2ccccc2)cc1)c1ccccc1 | -1
O=C1NN(c2ccc(Cl)c(Cl)c2)C(=O)/C1=C/c1ccc(Br)cc1 | 57*
Cc1ccc(OCCCCN2CCNCC2)c(C(C)(C)C)c1 | 25*
Cc1ccc2occ(/C=N\NC(=O)COc3ccccc3-c3ccnn3-c3ccccc3)c(=O)c2c1 | 3
COCCN(Cc1ccccn1)C(Cc1ccccc1)C1CCN(Cc2c(O)cccc2OC)CC1 (configuration not stated) | 6
O=C(Nc1ccc(-c2cccc(F)c2)cc1)C1CCCN(Cc2nccs2)C1 (configuration not stated) | 1
Cc1ccc(C)n1-c1cccc(Cl)c1Cl | 3
CC(=O)Nc1cc2nsnc2c2nsnc12 | -9
Fc1ccc(Nc2nc(Nc3ccc(F)cc3F)nc(N3CCOCC3)n2)cc1 | -4
Cc1cc(=O)oc2cc(Cl)c(OCC(=O)c3ccccc3)cc12 | 4
COc1ccc(OCC(O)CN2CCN(C(c3ccccc3)c3ccccc3)CC2)cc1 (configuration not stated) | 7
O=C(CN1C(=O)S/C(=C/c2ccc(-c3ccc(Cl)c(C(=O)O)c3)o2)C1=O)Nc1ccccc1 | 104*
Cc1cc(C)cc(N2C(=O)/C(=C/c3cn(CC(=O)N4CCC(C)CC4)c4ccccc34)C(=O)NC2=S)c1 | -6
CCOc1cc(/C=C2\SC(=Nc3ccc(Cl)cc3)NC2=O)cc(Cl)c1OCC(=O)O | 96*
O=C(Nc1cnn(-c2ccc(C(=O)N3CCCC(c4ccccc4)C3)cc2)c1)c1cccnc1 (configuration not stated) | -9
CCOc1cc(/C=C2\C(=O)N(c3ccc(C(=O)O)cc3)N=C2C(F)(F)F)cc(Br)c1O | 62*
SMILES | ROC1-CUL1 inh
Cn1nc(-c2ccccc2)cc1NC(=O)Cn1cncn1 | 5
O=C(O)CN1C(=O)/C(=C2\SC(=S)N(C(Cc3ccccc3)C(=O)O)C2=O)c2ccccc21 (configuration not stated) | 4
CN(C)CC/C=C1/c2cc(Br)ccc2CSc2ccccc21 | -7
O=C(NC1CC(=O)N(CC2CCCCC2)C1)C1CCOCC1 (configuration not stated) | 6
NN1C(=O)/C(=C/c2ccc(-c3cccc(Cl)c3)o2)SC1=S | 1
CN(C)c1ccc(C2=Nc3cccc4cccc2c34)cc1 | -99
CCOc1ccc(/C=C/C(=O)C2=CC(Br)=CCC(=NC)C2=O)cc1 | 8
COc1cc2c(cc1OC)/C(=C/CC1(C)C(=O)CCC1=O)CCS2 | 13
COc1cc(/C=C2/SC(=S)N(c3cccc(C(F)(F)F)c3)C2=O)ccc1OC(=O)c1ccc(C)cc1 | -14
CC1=NN(c2cc(Cl)cc(Cl)c2)C(=O)/C1=C\c1ccc(N2CCOCC2)cc1 | 0
O=C(CN1C(=O)S/C(=C/c2ccc(O)c(Br)c2)C1=O)Nc1cccc2ccccc12 | 4
CCOC(=O)c1ccc(N=C2NC(=O)/C(=C\c3cc(Br)ccc3OCC(=O)Nc3ccccc3OC)S2)cc1 | 1
Cn1c(C2CCC2)nc2cc(C(=O)N3CCc4c(Cl)cccc4C3)cc(NC(=O)C3CCCO3)c21 (configuration not stated) | 6
O=C(O)C1=NN(c2ccccc2)C(=O)/C1=C\c1cccs1 | 26*
Cc1ccc(N2C(=O)/C(=C/c3ccc(Br)cc3)C(=O)N(c3ccccc3)C2=S)cc1 | -3
O=C1NN(c2cccc(Cl)c2)C(=O)/C1=C\c1ccc(-c2ccc(C(=O)O)c(Cl)c2)o1 | 44*
COc1ccc(N=CC2C(=O)Oc3ccccc3C2=O)cc1 (configuration not stated) | 0
Cc1cc(/C=C2\SC(=Nc3ccc(F)cc3)NC2=O)c(C)n1-c1ccc(S(N)(=O)=O)cc1 | -5
Cc1nc(N(C)C2CCCCC2)ncc1C(C)NC(=O)CCC(=O)N(C)C (configuration not stated) | -8
CCOC(=O)c1ccc(COC(=O)c2cc3ccccc3cc2O)cc1 | 2
CN1C(=O)C(=NCCc2ccccc2)C2c3ccccc3C(=O)c3cccc1c32 (configuration not stated) | 36*
CCCCCCCC(=O)N=C1C(=O)N(c2ccccc2)N(C)C1C (configuration not stated) | 11
CCOc1ccc(N2C(=O)/C(=C/c3cccn3C)C(=O)NC2=S)cc1 | 10
CCN=C1CC=CC=C(C(=O)/C=C/c2ccc3c(c2)OCO3)C1=O | 4
CCOc1cc(C(c2c(C)[nH][nH]c2=O)c2c(C)[nH][nH]c2=O)cc(I)c1OC | -8
SMILES | ROC1-CUL1 inh
Cc1ccc(-n2c(Cl)c(Cl)nc(Cl)c2=O)cc1 | 45*
CC1=NN(c2ccc(Cl)c(C(=O)O)c2)C(=O)/C1=C\c1cnn(-c2ccc(C)c(C)c2)c1 | 100*
COc1ccc(/C=C2\C(=O)N(c3c(Cl)cc(Cl)cc3Cl)N=C2NC(=O)c2cccc(N3C(=O)c4ccccc4C3=O)c2)cc1OC | -4
CC1(C)NC(=O)N(CC(O)Cn2c(=O)n(CC(O)CN3C(=O)NC(C)(C)C3=O)c(=O)n(CC(O)CN3C(=O)NC(C)(C)C3=O)c2=O)C1=O (configuration not stated) | 4
Cc1ccc(NC(=O)c2c(N)sc3c2CCC3)cc1 | -3
N#Cc1ccc(/C=C2/SC(=Nc3ccccc3)N(Cc3ccc(C(=O)O)cc3)C2=O)cc1 | -2
O=C(Cn1nnnc1CN1CCOCC1)N[C@@H]1CCCC[C@H]1c1ccccc1 | -8
Cc1ccc(NC(=O)CN2C(=O)c3ccccc3C2=O)cc1Cl | -11
C#CCN1C(=O)S/C(=C\c2ccc(OCC(=O)Nc3ccc(F)cc3)c(OC)c2)C1=O | -15
CCOc1cc(NC(=O)C(C(F)(F)F)C(F)(F)F)c(OCC)cc1NC(=O)c1ccccc1 | 67*
CC1=NN(c2nc(-c3ccc(Br)cc3)cs2)C(=O)C1N=Nc1ccc(Oc2ccccc2)cc1 (configuration not stated) | 1
CCc1ccc(/C=C2\C(=O)NN(c3ccc(Cl)c(Cl)c3)C2=O)cc1 | 81*
COC(=O)c1ccc(C[n+]2c(C)n(N)c3ccccc32)cc1 | 9
Cc1cc(/C=C2/C(=O)NC(=S)N(c3ccc(Br)cc3)C2=O)c(C)n1-c1ccccc1 | 8
Cc1cc(Br)c(NC(=O)CN2CCC(C)CC2)cc1C | 5
CC(=O)c1cccc(NC(=O)C(Cc2cccc3ccccc23)=NC(=O)c2ccccc2)c1 | 2
CCOC(=O)C1=C(C)N=c2s/c(=C\c3ccc(O)cc3)c(=O)n2C1c1ccc(OCC)cc1 (configuration not stated) | 2
O=C1N(CC2CC2)CCCC12CCN(Cc1cccc(F)c1)C2 (configuration not stated) | -5
